GALR2 antag: antagonists of human galanin receptor 2 (GALR2). O43603. inhibition, % at 4 µM. AID 828. 0.39% of 140,000 active. GALR2-expressing cells, antagonist mode; in the data active means inhibition above about 27%;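 further: cells stimulated with galanin 1-16 at roughly its EC80; 0% = agonist challenge control and 100% = basal control without agonist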
Target sequence (O43603 whole entry, looked up): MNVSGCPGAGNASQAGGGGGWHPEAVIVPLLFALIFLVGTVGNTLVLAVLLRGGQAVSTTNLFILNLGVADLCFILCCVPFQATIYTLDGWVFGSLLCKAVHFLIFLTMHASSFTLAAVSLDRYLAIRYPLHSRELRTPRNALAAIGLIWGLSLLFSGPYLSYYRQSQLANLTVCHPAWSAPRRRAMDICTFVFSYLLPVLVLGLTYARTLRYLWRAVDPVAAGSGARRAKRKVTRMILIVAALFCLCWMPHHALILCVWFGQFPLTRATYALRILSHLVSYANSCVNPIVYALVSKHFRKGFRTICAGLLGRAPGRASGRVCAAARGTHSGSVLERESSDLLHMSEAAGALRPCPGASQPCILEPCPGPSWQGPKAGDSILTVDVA
MRP reversal: compounds reversing MRP-mediated drug resistance; H69AR cells + 2 uM doxorubicin, CellTiter-Glo, 72 h; differential viability (reversal), % at 10 µM; 0.04% of 85,000 active;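 active means viability drop by adding the cancer drug above about 55%, with treated viability meeting a 40% cutoff, limit read from the data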;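 further: viability without doxorubicin minus viability with 2 µM doxorubicin for each compound; larger differential means the compound sensitizes cells more to doxorubicin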
S1P2 antag: blocks the human S1P2 receptor | 0.21% of 97,000 active | cell-based S1P2 antagonist assay, inhibition at 5 uM | inhibition, % at 5 µM | O95136; in the data active means inhibition above about 45%;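 further: CRE beta-lactamase reporter cells expressing human S1P2 stimulated with S1P; 0% = agonist at EC80 alone and 100% = agonist plus reference antagonist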
GALR2 ag: agonists of human galanin receptor 2 (GALR2). GALR2-expressing cells, agonist activation read-out. activation, % (test concentration not listed). 0.48% of 140,000 active. AID 803; in the data active means activation above about 5%, passing the limit was not always enough;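 further: 0% = vehicle buffer wells and 100% = reference agonist at full effect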
MRP1 act: activators of MRP-1; H69AR cells + doxorubicin, viability rescue, CellTiter-Glo; 0.61% of 140,000 active; viability increase, % at 10 µM;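 active means viability gain under doxorubicin at or above a set limit, the compound median plus 3 SD, cut at about 4.7% in these data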;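 further: MRP-1 overexpressing cells given doxorubicin 25 µM after compound pretreatment; 18-22 h compound pretreatment then 72 h with doxorubicin before readout; 0% = doxorubicin-only wells and 100% = vehicle-treated cells without doxorubicin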
S1P2 ag: activates the human S1P2 receptor; O95136; S1P2-expressing cell line, agonist reporter read-out; activation, % at 4.5 µM; 0.46% of 97,000 active; AID 729; in the data active means activation above about 16%;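 further: 0% = vehicle low control and 100% = maximal reference agonist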
Numbers without * were called inactive; nt = no result given. Compounds with a hit are over-represented: about 1.7% of the library has one in this group of screens.

SMILES	GALR2 antag	MRP reversal	S1P2 antag	GALR2 ag	MRP1 act	S1P2 ag
O=C(OCCN1C(=O)c2ccccc2C1=O)c1cc(S(=O)(=O)N2CCOCC2)ccc1F	1	8	-28	-2	1	18*
O=C(N/N=C/c1cc(Cl)ccc1O)c1ccc(Br)cc1	2	nt	nt	0	-3	nt
O=C1OCCN1C(=O)[C@H]1[C@H](c2ccc(F)cc2)C(c2ccc(F)cc2)=NN1c1ccc(Br)cc1	-2	nt	nt	6.7*	-4	nt
Cc1cc(C)c(COc2ccc(/C=N/n3c(C)n[nH]c3=S)cc2)c(C)c1	-1	nt	nt	1	-3	nt
Cc1ccc(C(=O)OC2OC(=O)C(Cl)=C2N2CCOCC2)cc1 (configuration not stated)	1	nt	nt	-1	-1	nt
NS(=O)(=O)c1ccc(NC(=O)C(Sc2ccccc2)c2ccccc2)cc1 (configuration not stated)	-8	nt	nt	0	-4	nt
COc1ccc(C)cc1N1C(=N)/C(=C2/Nc3ccccc3S2)C(c2ccccc2)C1=O (configuration not stated)	6	nt	nt	0	-5	nt
CN1C(=O)C(/C(N)=N/NC(=O)c2ccccc2)C2CC1(C)Oc1ccccc12 (configuration not stated)	-11	nt	nt	-3	-2	nt
CC(=O)Nc1ccc(NC(=O)c2cc(C)nn2-c2ccccc2)cc1	-8	5	2	-1	-1	-2
CCCCOC(=O)c1ccc(NC(=O)/C=C/c2cccs2)cc1	-2	nt	nt	-1	4.8*	nt
O=C(CSc1ccc(Cl)cc1)Nc1cccc(-c2nc3ccccc3[nH]2)c1	1	nt	nt	6.2*	-6	nt
Nc1c(C(=O)c2ccccc2)sc2c1c(=O)[nH]c(=O)n2-c1ccccc1	-13	nt	nt	3	-2	nt
CS(=O)(=O)c1ccc2nc(NC(=O)Nc3cccc(Cl)c3)sc2c1	4	nt	47*	0	-4	-10
CCn1c(=O)c(C(=O)Nn2c(C)nc3ccccc3c2=O)c(O)c2ccccc21	2	-15	nt	0	-1	nt
Cc1ccc(Cc2cnc(NC(=O)c3ccco3)s2)cc1	-4	-11	-1	-2	0	-2
COc1ccc(-c2n[nH]c(=S)n2/N=C/C=C/c2ccccc2OC)cc1	-13	nt	nt	0	-1	nt
CCCCOc1ccc(/C=C/C(=O)Nc2ccc([N+](=O)[O-])cc2C)cc1	-4	nt	nt	-1	5.8*	nt
COc1ccc(/C=N/NC(=O)c2nc(-c3ccccc3)cc(-c3ccccc3)n2)cc1	-7	nt	54*	-4	-4	-17
O=C(CCC(=O)c1ccc(F)cc1)Nc1cccc(S(=O)(=O)Nc2cccc(Cl)c2)c1	2	nt	nt	-1	2	nt
O=c1c2ccccc2[nH]c2ccccc12	8	nt	nt	5.6*	-1	nt
COCCCn1c(=N)c(C(=O)NCc2ccc3c(c2)OCO3)cc2c(=O)n3ccccc3nc21	7	0	-26	0	-2	1
O=C(Nc1cccc(S(=O)(=O)N2CCOCC2)c1)c1c2c(nc3ccccc13)CCC2	7	nt	nt	-2	-3	nt
CCOC(=O)c1c(C)n(C)c2ccc(OC(=O)c3ccco3)cc12	7	2	-6	0	0	-6
O=C1OCC(CO)(CO)N=C1NNc1ccc(Cl)c(Cl)c1	24	nt	0	-2	-2	-4
Cc1cc(C(=O)N/N=C/c2cc(Br)ccc2OC(=O)c2ccccc2)n[nH]1	3	nt	-11	-1	9.4*	-6
SMILES	GALR2 antag	MRP reversal	S1P2 antag	GALR2 ag	MRP1 act	S1P2 ag
O=C(COc1ccccc1Cl)NCc1ccncc1	14	22	nt	-2	-2	nt
NC1C2CN(c3nc4c(cc3F)c(=O)c(C(=O)O)cn4-c3ccc(F)cc3F)CC12 (configuration not stated)	-5	nt	27	2	6.6*	-7
CC(C)(C)NC(NC(=O)Cc1ccccc1)C(Cl)(Cl)Cl (configuration not stated)	-6	nt	18	-1	5.3*	-1
CCCN(CCC)C(=O)Cn1c(=O)n(CCCCCC(=O)Nc2ccccc2)c(=O)c2sccc21	-1	nt	nt	-1	-4	nt
CCOc1cccc(OCCCCn2ccnc2)c1	2	3	9	-1	-1	83*
CCC(C)NC(=O)c1cc(Sc2nnc(C)s2)nc2ccccc12 (configuration not stated)	-1	nt	nt	1	-4	nt
COCCCn1c(SCc2nc3ccccc3c(=O)[nH]2)nc2ccccc2c1=O	-2	-9	-32	1	-1	23*
CCOC(=O)C1=C(O)/C(=C/c2cc(OC)c(O)c(OC)c2)SC1=Nc1ccc(OC)cc1	6	nt	nt	7.3*	-3	nt
C=CCn1c(N)cc(=O)nc1SCC(=O)Nc1ccccc1	-6	8	-9	-4	0	80*
NC(=O)c1cc2ccc(O)cc2oc1=NCc1ccccc1	-47	nt	nt	45*	-4	nt
CCN(Cc1nc2ccccc2c(=O)[nH]1)Cc1nc2cc(OC)c(OC)cc2c(=O)[nH]1	-9	-65	-63	-1	-1	18*
O=C1CNC(=S)N1c1nc(-c2ccccc2)cs1	2	nt	nt	0	4.8*	nt
CNC(=O)CSc1nnc(COc2ccc(Cl)cc2)n1CCOC	-2	0	-5	-1	9.8*	-1
O=C(N/N=C1/CC2C=CCC12)c1ccco1 (configuration not stated)	-1	nt	nt	-1	-1	nt
CCc1nnc(NC(=O)c2ccc(-c3ccc(Cl)cc3)o2)s1	3	8	1	0	7.2*	-7
COc1ccc(NC(=O)CC2C(=O)N(c3ccc(Cl)cc3)C(=S)N2NC(=O)c2cccc(F)c2)cc1 (configuration not stated)	10	nt	nt	-1	5.1*	nt
CC1(C)C=C(c2ccc(C=O)s2)CC(C)(C)N1	4	nt	1	-1	-1	-9
CCCCn1c(=NC(=O)c2ccco2)c(C(=O)OCC)cc2c(=O)n3ccccc3nc21	-11	10	-9	7	-3	6
CCOC(=O)C1=C(Cc2ccc(C)cc2)C(=O)c2ccccc2C1=O	16	1	9	-3	-1	-1
O=C(NC(c1ccccc1)C(Cl)(Cl)Cl)c1ccccc1 (configuration not stated)	8	nt	nt	-1	-3	nt
COc1ccc(C2OCC3(CO2)SC(=O)NC3=O)cc1 (configuration not stated)	15	nt	nt	-1	-2	nt
O=C(NNC(=S)Nc1ccc(OC(F)F)cc1)c1cc2c(s1)CCCC2	1	nt	nt	-1	0	nt
Brc1ccc(OCc2nc(-c3ccccn3)n[nH]2)cc1	-2	-43	11	-1	8.4*	-3
CC(C)OC(=O)c1cc2ccccc2[nH]1	0	11	-23	-2	2	-5
CCn1c(C)c(C)c2cc(C(=O)Nc3cccc(Cl)c3)ccc21	5	nt	13	-1	6.5*	-5
CCn1c(=O)c(C(=O)Nc2nc3ccccc3[nH]2)c(O)c2ccccc21	2	nt	79*	1	-3	4
CC1=C(OC(=O)c2ccccc2)C(C)(C)C(c2ccc(Br)cc2)OC1=O (configuration not stated)	-7	15	1	0	-1	0
